# Test results published in the supplement of paper PMC5407854, “Inhibitor of ppGalNAc-T3-mediated O-glycosylation blocks cancer cell invasiveness and lowers FGF23 levels” (eLife, 2017).
# The full ranking holds about 1,700 compounds; the median of “T3 sensor activation Q score (MG/GFP ratio z-score vs DMSO controls)” is about 0.25, and the highest 2% start at about 1.9. The sample holds the highest values, similar compounds and a random draw of the others, so the mix is not that of the screen.
# System: ppGalNAc-T3 sensor
# Test: T3 sensor activation Q score (MG/GFP ratio z-score vs DMSO controls) (SD units); higher = more sensor activation (inhibition of ppGalNAc-T3 glycosylation)
# Conditions: HEK293 sensor cells; 10 µM; 6 h
# Procedure: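 Cells were treated with compound at 10 uM for 6 h, then MG/GFP ratio was read by flow cytometry (10,000 cells per well, duplicate wells). Q = (R - R_neg)/SD_neg relative to DMSO vehicle controls; the signal rises when the glycosyltransferase is inhibited.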
row,Compound,T3 sensor activation Q score
1,Cc1c(-c2ccccc2)n(O)[n+]([O-])c1-c1ccccc1,0.7
2,O=S(=O)(c1ccc2c(c1)CCCN2)N1CCC[C@H]2CCCC[C@@H]21,0.2
3,CC(C)c1ncc(CO)n1Cc1c(Cl)cccc1Cl,1.85
4,CCOC(=O)c1cc(OCC)c2c(ccc3ccccc32)n1,1.85
5,CCOC(=O)Cc1csc2nc(-c3ccccc3)nn12,0.25
6,CCCN(CCC)CC(=O)N1CC(=O)Nc2ccccc21,0.55
7,CN(C)c1ccc(/C=C2/C=C(c3ccc4c(c3)CCCC4)OC2=O)cc1,0.9
8,Nc1ccc(N=Nc2ccc(O)cc2)c(N)n1,1.5
9,CCOC(=O)Nc1cc2c(c(N)n1)N=C(c1ccccc1)CN2,4
10,N[C@H](C(=O)O)[C@H]1ON=C(Cl)[C@H]1O,-0.15
11,Cc1nnc2nc(N)[nH]n2c1=O,-1.2
12,Cc1ccn(C)c(=N)c1,2
13,CCCc1nc2c([nH]1)c(=O)n(C)c(=O)n2C,-0.95
14,CCCNC(=O)c1ccccc1C(=O)NC1(C(=O)NCCC)CCCC1,-0.35
15,C#Cc1cccc(NC(=O)c2ccc(Cl)cc2Cl)c1,-0.65
16,O=C(Nc1ccc(Nc2ccncc2)cc1)c1ccc(Nc2ccnc3ccc([N+](=O)[O-])cc23)cc1,9.85
17,Cc1cc(NC(=O)NC(=O)c2ccccc2NC(=O)C(C)N)ccc1Oc1ncc(Br)cn1 (stereo unspecified),4.35
18,c1ccc(N=NN2CCOCC2)cc1,-0.75

row,Compound,T3 sensor activation Q score
1,C=CCNC(=S)Nc1c(N)n(C)c(=O)n(C)c1=O,0.75
2,Cc1ccc(-n2nnnc2-c2cccnc2)cc1,-0.15
3,O=C1OC(CN(Cc2ccccc2)Cc2ccccc2)CN1/N=C/c1ccc([N+](=O)[O-])o1 (stereo unspecified),-0.6
4,Cc1cc2nc(CS)[nH]c2cc1C,-1.1
5,COc1cc2c(c(OC)c1O)C(=O)CO2,1.55
6,COc1cc(NC(C)=O)c2ncccc2c1NC(C)=O,1.2
7,O=c1[nH]c(SCc2ccccc2[N+](=O)[O-])nc2nc[nH]c12,0.3
8,COc1ccc(NC(=O)CC(C)=O)c(OC)c1,-0.1
9,c1ccc2[nH]c(-c3ccncc3)nc2c1,0.2
10,O=C(/C=C/c1ccccc1)CC(c1ccccc1)N1CCOCC1 (stereo unspecified),0.15
11,c1ccc(-c2nc[nH]c2-c2ccccc2)cc1,0.1
12,C=CCNC(=S)N1CCN(c2ccccc2Cl)CC1,-0.25
13,COC1C(=O)CCC2(CO2)C1(O)C1(C)OC1CC=C(C)C (stereo unspecified),-1.6
14,C#CCOCC1CN(c2ccccc2)C(=O)O1 (stereo unspecified),1.9
15,COc1cccc(/C=C2\CCc3ccccc3C2=O)c1,-0.1
16,O=C(Nc1ccc(Nc2ccncc2)cc1)c1ccc([N+](=O)[O-])cc1,0.75
17,CC1=C2C3OC(=O)C(C)C3CCC2(C)C=C(Cl)C1=O (stereo unspecified),1.1
18,O=C(O)c1cccc2c1C(=O)c1cccc3snc-2c13,-0.15
